# In PubChem BioAssay (EPA / NIEHS):
# Records with an inconclusive call do not appear. Active and inactive are the calls of the source. The calls were made as follows, unless noted: active = hit-call score of the fitted dose curve at least 0.9, where 1 is the maximum; inactive = score below 0.9.
# Columns and labels:
# [1] = read-out: Collagen I, COL1A1 (gene 1277); test: BSK_MyoF_CollagenI: BioMAP Diversity Plus: MyoF Assay for Collagen I Biomarker Activity (AID 2284238); settings: primary human lung fibroblasts
# Method in brief: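 Human lung fibroblasts were exposed to test chemical for 24 h, then Collagen I was quantified by ELISA. Activity was fitted in the increasing direction against DMSO as the negative control and baseline.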
# [2] = read-out: Collagen III, COL3A1 (gene 1281); test: BSK_MyoF_CollagenIII: BioMAP Diversity Plus: MyoF Assay for Collagen III Biomarker Activity (AID 2284239); settings: primary human lung fibroblasts
# Method in brief: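 Human lung fibroblasts were dosed with chemicals and, 24 hours later, collagen III was measured by ELISA. Activity was fitted in the positive direction against the DMSO negative-control baseline.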
# [3] = read-out: Interleukin 17F (IL17F), IL17F (gene 112744); test: BSK_BT_xIL17F: BioMAP Diversity Plus: BT Assay for Interleukin 17F (IL17F) Biomarker Activity (AID 2284243); settings: primary human B cells with PBMC
# Method in brief: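 B cell/PBMC co-culture (human primary), 24 h compound exposure; sIL-17F by Luminex xMAP; gain-of-signal fit vs DMSO baseline.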
# [4] = read-out: Actin alpha 1 (ACTA1), ACTA1 (gene 58); test: BSK_MyoF_ACTA1: BioMAP Diversity Plus: MyoF Assay for Actin alpha 1 (ACTA1) Biomarker Activity (AID 2284244); settings: primary human lung fibroblasts
# Method in brief: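 Measured by ELISA: alpha-smooth muscle actin in human primary lung fibroblasts 24 h after dosing, with DMSO as baseline and upward signal change as the fitted direction.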
# [5] = CCTE_Mundy_HCI_Cortical_NOG_NeuronCount: CCTE's Neurite Outgrowth Assay in rat cortical cells for Neuron Count, Mundy Lab (AID 2284236; active = hit-call score of the fitted dose curve at least 0.9, where 1 is the maximum;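 also: neurons counted by imaging betaIII-tubulin and Hoechst stained cortical cells; cells exposed to compound for about 48 hours before fixation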)
# Method in brief: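 Read-out: neuron number by high-content imaging of betaIII-tubulin (Alexa Fluor-488) and Hoechst-labelled rat primary cortical cells.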
# [6] = CCTE_Mundy_HCI_Cortical_NOG_BPCount: CCTE's Neurite Outgrowth Assay in rat cortical cells for Branch Point Count, Mundy Lab (AID 2284237);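 as to AC50: branch points counted about two days after chemical exposure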
# Method in brief: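 Measured 50.33 h after dosing, this morphology endpoint uses rat primary cortical cultures labelled for betaIII-tubulin. Branch points are quantified by high-content imaging, with DMSO as negative control and baseline.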
# [7] = CCTE_Mundy_HCI_hNP1_Casp3_7: CCTE's Caspase-Glo 3/7 Assay in human neuroprogenitor cells for Apoptosis, Mundy Lab (AID 2284240)
# Description: CCTE_Mundy_HCI_hNP1_Casp3_7 is a multiplexed, cell-based-readout assay that uses neural stem cells derived from a neuroepithelial cell lineage of WA09 embryonic cells with measurements taken at […] after chemical dosing in a microplate: 96-well plate.CCTE_Mundy_HCI_hNP1_Casp3_7 is one component of the CCTE_Mundy_HCI_hNP1_Casp3_7 assay. It measures apoptosis related to caspase activation using Luminescent Reporter.Data from the assay component CCTE_Mundy_HCI_hNP1_Casp3_7 was analyzed at the endpoint CCTE_Mundy_HCI_hNP1_Casp3_7_gain in the positive analysis fitting direction relative to DMSO as the negative control and baseline of activity. Using a type of viability reporter, gain -of-signal activity can be used to understand viability effects.
# Human neural progenitor cells (hNP1) were obtained as cryopreserved cells from ArunA Biomedical, Athens Georgia. Cells are plated on pre-coated poly-L-ornithine/laminin clear bottom and opaque 96 well plates (day 0). Plates are placed in a 37 °C, 5% CO2 incubator for 40 to 44 hours at which time plates are removed from the incubator and 10 uL of a freshly made chemical solution is added to each well. Apoptosis was measured based on detection of activated caspase-3/7 using the Caspase-Glo 3/7 assay kit (Promega). Twenty-four hours after chemical treatment, 50ul of Caspase-Glo 3/7 assay buffer was added to each well and the plate incubated for 30min at room temperature. Luminescence was then recorded in each well using a FLUOstar Optima plate reader.
# [8] = CCTE_Mundy_HCI_hNP1_CellTiter: CCTE's Cell Titer-Glo 2 Assay in human neuroprogenitor cells for Viability, Mundy Lab (AID 2284241; active = hit-call score of the fitted dose curve at least 0.9, where 1 is the maximum;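 as to AC50: a hit is a drop in ATP luminescence versus DMSO meaning reduced viability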)
# Method in brief: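 Measures ATP content in human neural progenitors derived from WA09 embryonic cells. Read-out at 26.5 hours after dosing, with DMSO serving as the negative control and baseline.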
# [9] = TAMU_PeakParms_SingleDonor1434_QT: Texas A&M University (TAMU) 1.5-hr Human Induced Pluripotent Stem Cell (iPSC)-derived Cardiomyocytes Calcium (Ca+2) Flux Assay for Cardiotoxicity: QT (decay-rise ratio) (AID 2284235; active = hit-call score of the fitted dose curve at least 0.9, where 1 is the maximum)
# Method in brief: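 iPSC-derived cardiomyocytes (single donor 1434) dosed at 0.2, 1, 10, 100 uM final in 0.5% DMSO, 90 min at 37C. Ca2+ flux fluorescence decay/rise ratio; EC05 (5% increase versus DMSO) as POD, excluding beat-arrest and severe-notch data.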
# [10] = CCTE_Mundy_HCI_Cortical_Synap_Neur_Matur_NeuronCount: CCTE's Synaptogenesis and Neurite Maturation Assay in rat cortical cells for Neuron Count, Mundy Lab (AID 2284242; active = hit-call score of the fitted dose curve at least 0.9, where 1 is the maximum;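 also: neuron number from Hoechst nuclei and MAP2 staining by high-content imaging; hits reduce neuron count versus DMSO baseline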)
# Method in brief: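 Imaging-based neuron count in rat cortical cultures after chemical exposure from DIV 7 to DIV 12, with AraC added at DIV 5. Activity is fitted relative to DMSO.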
compound,measurement,setting,value
C[C@@H]1CCN(C(=O)[C@H](CCCN=C(N)N)NS(=O)(=O)c2cccc3c2NC[C@H](C)C3)[C@@H](C(=O)O)C1,outcome,[1],inactive
same,outcome,[2],inactive
same,outcome,[3],inactive
same,outcome,[4],inactive
Clc1cc(Cl)c(-c2c(Cl)c(Cl)cc(Cl)c2Cl)cc1Cl,AC50,[1],2.99 µM (active)
same,AC50,[2],12.4 µM (active)
same,outcome,[3],inactive
same,AC50,[4],4.98 µM (active)
c1ccc(CCc2ccccc2)cc1,AC50,[1],31.9 µM (active)
same,AC50,[2],26.9 µM (active)
same,outcome,[3],inactive
same,AC50,[4],13.7 µM (active)
Cc1cc(CCC(=O)OCCOCCOCCOC(=O)CCc2cc(C)c(O)c(C(C)(C)C)c2)cc(C(C)(C)C)c1O,outcome,[1],inactive
same,outcome,[2],inactive
same,outcome,[3],inactive
same,outcome,[4],inactive
COCCOCCOCCO,outcome,[5],inactive
same,outcome,[6],inactive
same,outcome,[7],inactive
same,outcome,[8],inactive
CN(C)C(=S)SC(=S)N(C)C,outcome,[1],inactive
same,AC50,[2],19.9 µM (active)
same,AC50,[3],0.559 µM (active)
same,AC50,[4],36.6 µM (active)
Oc1c(Cl)cc(Cl)c(Cl)c1Cc1c(O)c(Cl)cc(Cl)c1Cl,outcome,[9],inactive
same,AC50,[5],50 µM (active)
same,AC50,[6],10.4 µM (active)
same,AC50,[1],0.215 µM (active)
same,AC50,[2],6.62 µM (active)
same,AC50,[7],27 µM (active)
same,AC50,[8],21.2 µM (active)
same,AC50,[10],5 µM (active)
same,AC50,[3],9.92 µM (active)
same,AC50,[4],0.469 µM (active)
CC(=O)Nc1ccc(C(=O)CCl)cc1,AC50,[1],29.5 µM (active)
same,AC50,[2],20 µM (active)
same,AC50,[3],3.15 µM (active)
same,AC50,[4],20 µM (active)
CN(C)CCOC(C)(c1ccccc1)c1ccccn1 (stereo not given),outcome,[5],inactive
same,outcome,[6],inactive
same,outcome,[7],inactive
COc1ccc(CCN2CCC(Nc3nc4ccccc4n3Cc3ccc(F)cc3)CC2)cc1,AC50,[1],8.62 µM (active)
same,AC50,[2],6.52 µM (active)
same,AC50,[3],6.67 µM (active)
same,AC50,[4],8.05 µM (active)
C=C(C)C(=O)OCC(CC)(COC(=O)C(=C)C)COC(=O)C(=C)C,AC50,[1],10.2 µM (active)
same,AC50,[2],29.3 µM (active)
same,AC50,[3],27.5 µM (active)
same,AC50,[4],10.5 µM (active)
IC(I)I,outcome,[1],inactive
same,outcome,[2],inactive
same,outcome,[3],inactive
same,outcome,[4],inactive
CC(=O)c1c(C)c([N+](=O)[O-])c(C(C)(C)C)c([N+](=O)[O-])c1C,outcome,[1],inactive
same,outcome,[2],inactive
same,AC50,[3],20 µM (active)
same,outcome,[4],inactive
CN(C)C(=O)Nc1ccc(Oc2ccc(Cl)cc2)cc1,outcome,[1],inactive
same,outcome,[2],inactive
same,outcome,[3],inactive
same,outcome,[4],inactive
c1ccc(Oc2ccccc2)cc1,outcome,[1],inactive
same,outcome,[2],inactive
same,outcome,[3],inactive
same,outcome,[4],inactive
CC(C)NCC(O)COc1ccc(CC(N)=O)cc1 (stereo not given),outcome,[9],inactive
CC(C)(N=C=O)c1cccc(C(C)(C)N=C=O)c1,outcome,[1],inactive
same,outcome,[2],inactive
same,outcome,[3],inactive
same,outcome,[4],inactive
c1ccc2cc(Nc3ccc(Nc4ccc5ccccc5c4)cc3)ccc2c1,outcome,[1],inactive
same,AC50,[2],4.82 µM (active)
same,outcome,[3],inactive
same,outcome,[4],inactive
COCCc1ccc(OCC(O)CNC(C)C)cc1 (stereo not given),outcome,[5],inactive
same,outcome,[6],inactive
same,outcome,[7],inactive
same,AC50,[8],2.98 µM (active)
CC1(C)C2=CCCC(C)(C)[C@]23CC[C@H]1C3,AC50,[1],30.4 µM (active)
same,AC50,[2],39 µM (active)
same,outcome,[3],inactive
same,AC50,[4],30.9 µM (active)
CCN(CC)C(=O)N(CC)CC,outcome,[1],inactive
same,outcome,[2],inactive
same,outcome,[3],inactive
same,outcome,[4],inactive
CCCCCC(C=O)=Cc1ccccc1,outcome,[1],inactive
same,outcome,[2],inactive
same,outcome,[3],inactive
same,AC50,[4],29.5 µM (active)
CC(C)(C)CC(C)(C)c1ccc(OCCOCC[N+](C)(C)Cc2ccccc2)cc1,AC50,[1],5 µM (active)
same,AC50,[2],7.02 µM (active)
same,AC50,[3],8.64 µM (active)
same,AC50,[4],8.1 µM (active)
CN(c1nccc(=O)[nH]1)C1CCN(c2nc3ccccc3n2Cc2ccc(F)cc2)CC1,outcome,[1],inactive
same,outcome,[2],inactive
same,outcome,[3],inactive
same,outcome,[4],inactive
CCC(C)c1cc([N+](=O)[O-])cc([N+](=O)[O-])c1OC(=O)OC(C)C (stereo not given),AC50,[1],2.66 µM (active)
same,AC50,[2],11.5 µM (active)
same,AC50,[3],33.7 µM (active)
same,AC50,[4],8.46 µM (active)
C=C(C)C(=O)OCCOCCOCCOCCOC(=O)C(=C)C,outcome,[1],inactive
same,outcome,[2],inactive
same,outcome,[3],inactive
same,outcome,[4],inactive
CSCCC=O,outcome,[1],inactive
same,outcome,[2],inactive
same,outcome,[3],inactive
same,outcome,[4],inactive
CC=Cc1ccc(OCC)c(O)c1,outcome,[1],inactive
same,outcome,[2],inactive
same,outcome,[3],inactive
same,outcome,[4],inactive
CC(C=O)Cc1ccc(C(C)(C)C)cc1 (stereo not given),outcome,[1],inactive
same,outcome,[2],inactive
same,outcome,[3],inactive
same,AC50,[4],31.6 µM (active)
CS(=O)(=O)c1ccc(C2=C(c3ccccc3)C(=O)OC2)cc1,outcome,[1],inactive
same,outcome,[2],inactive
same,outcome,[3],inactive
same,outcome,[4],inactive
C=C(C)[C@H]1CC=C(C)C(=O)C1,outcome,[1],inactive
same,outcome,[2],inactive
same,outcome,[3],inactive
same,outcome,[4],inactive
COc1cc(Cl)c(OC)cc1N,outcome,[1],inactive
same,outcome,[2],inactive
same,outcome,[3],inactive
same,outcome,[4],inactive
CC(=O)C1(C)CC2=C(CCCC2(C)C)CC1C (stereo not given),AC50,[1],24.7 µM (active)
same,AC50,[2],26 µM (active)
same,AC50,[3],30.5 µM (active)
same,AC50,[4],13.1 µM (active)
O=C1OC[C@H](Cc2cccc(O)c2)[C@H]1Cc1cccc(O)c1,outcome,[1],inactive
same,outcome,[2],inactive
same,outcome,[3],inactive
same,outcome,[4],inactive
C=C(C)C(=O)OCCOCCOCCOC(=O)C(=C)C,outcome,[1],inactive
same,outcome,[2],inactive
same,outcome,[3],inactive
same,outcome,[4],inactive
C1=CC2C3C=CC(C3)C2C1 (stereo not given),outcome,[1],inactive
same,outcome,[2],inactive
same,outcome,[3],inactive
same,outcome,[4],inactive
O=C1OC2(c3ccccc31)c1ccc(O)c(Br)c1Oc1c2ccc(O)c1Br,outcome,[1],inactive
same,AC50,[2],20 µM (active)
same,outcome,[3],inactive
same,outcome,[4],inactive
O=C1c2ccccc2C(=O)c2c(O)ccc(O)c21,outcome,[1],inactive
same,outcome,[2],inactive
same,AC50,[3],9.01 µM (active)
same,outcome,[4],inactive
CCCCCCCCCCCCCCCC(=O)OC/C=C(C)/C=C/C=C(C)/C=C/C1=C(C)CCCC1(C)C,outcome,[1],inactive
same,outcome,[2],inactive
same,outcome,[3],inactive
same,outcome,[4],inactive
COc1ccc(OC)c(N=Nc2c(O)ccc3ccccc23)c1,outcome,[1],inactive
same,AC50,[2],10.4 µM (active)
same,AC50,[3],5.41 µM (active)
same,AC50,[4],10.5 µM (active)
CCCCOC(=O)CCCCCCCC(=O)OCCCC,outcome,[1],inactive
same,outcome,[2],inactive
same,outcome,[3],inactive
same,outcome,[4],inactive
CCCCN(CCCC)C(=O)N(CCCC)CCCC,AC50,[1],9.53 µM (active)
same,AC50,[2],8.12 µM (active)
same,AC50,[3],29 µM (active)
same,AC50,[4],6.35 µM (active)
